In the supplement of paper PMC11732987, “Enantioselective OTUD7B fragment discovery through chemoproteomics screening and high-throughput optimisation” (Communications Chemistry, 2025):

These targets were tested with OC1CN(Cc2sccc12)C(=O)CCl (assay: log2 ratio of Biotin-Ahx-Ub-VS probe labelling (compound/DMSO); higher = less target engagement, active = hit call of the paper (q ≤ 0.05, log2 ratio ≤ -1)). Details: compound concentration: 50uM; treatment time: 3 h.
Protocol: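 Round 2 competitive ABPP in HEK293T lysate. Purified HTC-D2B compounds were tested at 50 and 200 µM for 3 h, followed by Biotin-Ahx-Ub-VS enrichment and diaPASEF LC-MS/MS. Values are the average log2 ratio (compound/DMSO) from an unpaired t-test (n=3 treated, n=26 DMSO).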

UniProt Q96JH7, sequence (Q96JH7 whole entry): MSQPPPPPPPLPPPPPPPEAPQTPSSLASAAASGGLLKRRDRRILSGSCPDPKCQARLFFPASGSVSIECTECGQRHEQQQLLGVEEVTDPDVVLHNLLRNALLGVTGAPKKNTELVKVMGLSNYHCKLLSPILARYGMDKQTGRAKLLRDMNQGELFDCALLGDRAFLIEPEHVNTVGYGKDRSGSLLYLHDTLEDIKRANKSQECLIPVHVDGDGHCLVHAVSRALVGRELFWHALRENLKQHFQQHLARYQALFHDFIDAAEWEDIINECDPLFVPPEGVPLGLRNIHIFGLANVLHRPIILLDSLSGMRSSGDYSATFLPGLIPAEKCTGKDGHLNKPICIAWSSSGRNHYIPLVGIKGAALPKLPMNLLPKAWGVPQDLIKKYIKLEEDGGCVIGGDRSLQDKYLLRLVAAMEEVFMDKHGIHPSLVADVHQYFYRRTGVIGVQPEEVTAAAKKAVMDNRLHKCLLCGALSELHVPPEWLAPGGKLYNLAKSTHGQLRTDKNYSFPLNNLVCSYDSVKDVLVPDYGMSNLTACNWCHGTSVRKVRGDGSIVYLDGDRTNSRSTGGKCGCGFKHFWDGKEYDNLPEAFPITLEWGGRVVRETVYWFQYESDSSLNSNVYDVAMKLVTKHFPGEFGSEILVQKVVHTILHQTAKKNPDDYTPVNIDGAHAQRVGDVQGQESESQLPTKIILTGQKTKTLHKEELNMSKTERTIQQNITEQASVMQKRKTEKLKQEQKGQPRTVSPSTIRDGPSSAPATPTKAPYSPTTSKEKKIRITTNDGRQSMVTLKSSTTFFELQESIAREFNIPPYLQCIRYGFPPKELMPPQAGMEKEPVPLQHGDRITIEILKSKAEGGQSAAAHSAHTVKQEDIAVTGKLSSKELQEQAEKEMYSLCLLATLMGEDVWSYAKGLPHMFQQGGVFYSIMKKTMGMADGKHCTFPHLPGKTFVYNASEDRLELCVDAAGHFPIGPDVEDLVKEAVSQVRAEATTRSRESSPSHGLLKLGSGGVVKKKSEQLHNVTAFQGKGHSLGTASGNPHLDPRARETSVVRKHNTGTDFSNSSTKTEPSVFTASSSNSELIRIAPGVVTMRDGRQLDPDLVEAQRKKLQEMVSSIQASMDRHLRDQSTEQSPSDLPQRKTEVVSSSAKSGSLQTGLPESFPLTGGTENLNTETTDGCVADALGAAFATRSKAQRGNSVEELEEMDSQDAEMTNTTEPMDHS
UniProt O94966, sequence (O94966 whole entry): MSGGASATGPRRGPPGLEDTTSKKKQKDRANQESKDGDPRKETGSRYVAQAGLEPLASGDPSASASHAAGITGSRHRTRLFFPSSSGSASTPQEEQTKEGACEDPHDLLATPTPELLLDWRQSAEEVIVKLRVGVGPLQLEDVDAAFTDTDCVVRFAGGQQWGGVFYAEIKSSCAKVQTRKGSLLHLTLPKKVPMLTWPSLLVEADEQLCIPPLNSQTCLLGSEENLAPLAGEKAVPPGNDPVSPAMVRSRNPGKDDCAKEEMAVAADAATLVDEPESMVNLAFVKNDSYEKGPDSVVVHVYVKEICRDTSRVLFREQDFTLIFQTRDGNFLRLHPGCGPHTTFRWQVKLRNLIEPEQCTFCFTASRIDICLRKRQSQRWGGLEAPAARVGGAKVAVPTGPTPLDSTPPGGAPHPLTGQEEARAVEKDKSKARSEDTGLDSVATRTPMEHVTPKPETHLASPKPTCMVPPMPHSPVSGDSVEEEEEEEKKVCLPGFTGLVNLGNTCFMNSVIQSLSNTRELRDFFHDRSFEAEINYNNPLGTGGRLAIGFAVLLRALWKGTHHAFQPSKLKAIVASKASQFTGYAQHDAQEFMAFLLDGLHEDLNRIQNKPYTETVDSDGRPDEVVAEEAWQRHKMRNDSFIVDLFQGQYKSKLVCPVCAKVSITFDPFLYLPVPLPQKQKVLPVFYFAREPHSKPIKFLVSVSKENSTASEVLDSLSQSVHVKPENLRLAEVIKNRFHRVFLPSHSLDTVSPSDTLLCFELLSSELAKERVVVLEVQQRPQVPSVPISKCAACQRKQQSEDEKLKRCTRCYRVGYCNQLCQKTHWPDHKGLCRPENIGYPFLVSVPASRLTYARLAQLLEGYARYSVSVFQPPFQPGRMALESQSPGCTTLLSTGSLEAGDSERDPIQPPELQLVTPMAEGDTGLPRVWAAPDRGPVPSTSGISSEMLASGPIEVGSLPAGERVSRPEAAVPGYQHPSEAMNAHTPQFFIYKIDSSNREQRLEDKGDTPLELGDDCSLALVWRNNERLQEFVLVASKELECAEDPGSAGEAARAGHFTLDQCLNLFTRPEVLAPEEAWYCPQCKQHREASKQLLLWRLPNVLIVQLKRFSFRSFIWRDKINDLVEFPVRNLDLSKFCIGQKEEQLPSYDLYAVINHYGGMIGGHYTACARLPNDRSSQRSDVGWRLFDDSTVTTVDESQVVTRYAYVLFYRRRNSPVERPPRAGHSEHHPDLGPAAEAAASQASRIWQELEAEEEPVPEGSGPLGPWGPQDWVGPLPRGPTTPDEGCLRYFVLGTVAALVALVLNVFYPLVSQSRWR
UniProt Q8N6M0, sequence (Q8N6M0 whole entry): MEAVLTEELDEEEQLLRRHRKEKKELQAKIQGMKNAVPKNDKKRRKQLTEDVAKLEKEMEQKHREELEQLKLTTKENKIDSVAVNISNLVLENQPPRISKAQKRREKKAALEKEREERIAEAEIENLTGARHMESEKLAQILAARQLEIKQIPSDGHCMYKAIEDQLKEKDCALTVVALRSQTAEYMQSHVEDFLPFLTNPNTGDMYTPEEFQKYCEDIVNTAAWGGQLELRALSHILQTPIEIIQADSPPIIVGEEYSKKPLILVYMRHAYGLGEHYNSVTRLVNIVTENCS
UniProt P54578, sequence (P54578 whole entry): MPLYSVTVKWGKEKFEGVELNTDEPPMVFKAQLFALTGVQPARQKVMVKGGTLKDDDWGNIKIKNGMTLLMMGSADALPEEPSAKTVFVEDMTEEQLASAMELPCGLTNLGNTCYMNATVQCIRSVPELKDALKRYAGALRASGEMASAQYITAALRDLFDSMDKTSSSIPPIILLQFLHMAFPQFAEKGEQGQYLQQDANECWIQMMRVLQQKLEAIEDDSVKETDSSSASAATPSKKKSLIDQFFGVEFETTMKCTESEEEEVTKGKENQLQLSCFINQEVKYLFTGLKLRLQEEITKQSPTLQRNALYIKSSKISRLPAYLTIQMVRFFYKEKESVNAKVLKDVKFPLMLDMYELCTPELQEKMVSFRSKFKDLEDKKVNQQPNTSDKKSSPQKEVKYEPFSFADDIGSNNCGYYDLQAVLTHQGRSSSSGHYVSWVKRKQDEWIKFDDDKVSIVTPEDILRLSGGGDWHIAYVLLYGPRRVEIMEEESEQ
UniProt Q9Y4E8, sequence (Q9Y4E8 whole entry): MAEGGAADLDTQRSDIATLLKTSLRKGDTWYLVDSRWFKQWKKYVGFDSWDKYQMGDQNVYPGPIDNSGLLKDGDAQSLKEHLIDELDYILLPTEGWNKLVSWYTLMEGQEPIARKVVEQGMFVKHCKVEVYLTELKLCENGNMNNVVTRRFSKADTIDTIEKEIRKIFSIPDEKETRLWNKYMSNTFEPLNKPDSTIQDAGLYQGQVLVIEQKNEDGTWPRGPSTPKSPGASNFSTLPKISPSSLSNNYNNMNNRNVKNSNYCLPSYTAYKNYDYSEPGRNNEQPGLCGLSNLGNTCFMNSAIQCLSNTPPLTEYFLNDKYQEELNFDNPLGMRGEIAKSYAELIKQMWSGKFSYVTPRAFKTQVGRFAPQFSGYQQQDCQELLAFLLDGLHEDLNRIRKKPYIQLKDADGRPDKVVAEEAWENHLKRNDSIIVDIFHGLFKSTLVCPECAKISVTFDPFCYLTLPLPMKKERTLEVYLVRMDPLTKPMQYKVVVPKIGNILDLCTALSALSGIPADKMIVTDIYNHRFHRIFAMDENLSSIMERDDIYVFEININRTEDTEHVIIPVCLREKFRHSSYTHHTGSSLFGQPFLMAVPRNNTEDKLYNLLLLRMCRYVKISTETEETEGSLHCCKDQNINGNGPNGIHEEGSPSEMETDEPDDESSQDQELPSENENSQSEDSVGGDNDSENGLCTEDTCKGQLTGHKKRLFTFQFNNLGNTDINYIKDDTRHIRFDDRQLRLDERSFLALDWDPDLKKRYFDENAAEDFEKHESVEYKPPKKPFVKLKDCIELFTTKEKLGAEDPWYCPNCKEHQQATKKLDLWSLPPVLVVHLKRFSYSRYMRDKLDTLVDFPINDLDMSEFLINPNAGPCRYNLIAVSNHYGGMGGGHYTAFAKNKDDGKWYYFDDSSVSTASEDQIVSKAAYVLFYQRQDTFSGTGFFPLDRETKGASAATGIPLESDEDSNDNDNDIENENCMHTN
UniProt Q9Y5K5, sequence (Q9Y5K5 whole entry): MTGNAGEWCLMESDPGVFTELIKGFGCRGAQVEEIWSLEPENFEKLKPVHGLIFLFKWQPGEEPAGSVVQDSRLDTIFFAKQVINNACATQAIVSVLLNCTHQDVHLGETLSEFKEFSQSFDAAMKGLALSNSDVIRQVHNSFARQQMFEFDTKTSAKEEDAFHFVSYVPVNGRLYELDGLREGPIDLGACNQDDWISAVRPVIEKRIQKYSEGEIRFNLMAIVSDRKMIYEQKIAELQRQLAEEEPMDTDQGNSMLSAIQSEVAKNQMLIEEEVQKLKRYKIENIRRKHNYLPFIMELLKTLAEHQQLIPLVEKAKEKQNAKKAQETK

log2 ratio of Biotin-Ahx-Ub-VS probe labelling, inactive:
USP9X (UniProt Q93008) 0.00293, USP15 (UniProt Q9Y4E8) -0.214, VCPIP1 (UniProt Q96JH7) -0.309, UCHL5 (UniProt Q9Y5K5) -0.2, OTUD6B (UniProt Q8N6M0) -0.139, USP19 (UniProt O94966) -0.389, USP25 (UniProt Q9UHP3) 0.472, USP14 (UniProt P54578) -0.385

Same assay, conditions: compound concentration: 200uM; treatment time: 3 h

log2 ratio of Biotin-Ahx-Ub-VS probe labelling, inactive:
USP9X (UniProt Q93008) -0.116, USP15 (UniProt Q9Y4E8) -0.404, VCPIP1 (UniProt Q96JH7) -0.285, UCHL5 (UniProt Q9Y5K5) -0.0949, OTUD6B (UniProt Q8N6M0) -0.239, USP19 (UniProt O94966) -0.703, USP25 (UniProt Q9UHP3) 0.301, USP14 (UniProt P54578) -0.604
